The list is not random: actives were taken first. Their share in the collection is about 2.4%.
SENP7 inh: inhibitors of human SENP7 protease | Q9BQF6 | recombinant SENP7, Z-RLRGG-aminoluciferin luminescence, 40 min | inhibition, % at 5 µM | 330,000 tested, 1.5% active;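 active = inhibition above about 50% at the single test dose, limit read from the data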;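 also: plate controls were DMSO with enzyme for no effect and no enzyme buffer wells for full effect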
Target sequence (Q9BQF6 706-1050 limits assumed): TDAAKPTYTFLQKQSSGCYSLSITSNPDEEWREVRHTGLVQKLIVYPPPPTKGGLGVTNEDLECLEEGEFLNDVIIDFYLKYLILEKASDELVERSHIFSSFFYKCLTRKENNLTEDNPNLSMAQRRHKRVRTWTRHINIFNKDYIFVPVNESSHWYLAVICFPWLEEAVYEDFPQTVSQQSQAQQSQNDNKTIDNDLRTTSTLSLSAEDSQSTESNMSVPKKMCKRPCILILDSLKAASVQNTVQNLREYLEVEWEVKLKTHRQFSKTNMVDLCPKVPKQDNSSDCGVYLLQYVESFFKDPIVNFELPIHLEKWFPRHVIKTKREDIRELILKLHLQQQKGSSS
Platelet DG rel: platelet dense granule release activity; AID 1663; human platelet-rich plasma, SFLLRN dense granule ATP release, luminescence; 300,000 tested, 0.22% active; inhibition, %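 (compounds screened at 7.5 µM in platelet-rich plasma)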;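 active = mean replicate score, as percent of positive control, at or above 50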
SENP8 block-1: SENP8 (human) protease inhibition; recombinant SENP8, Nedd8 substrate fluorescence; inhibition, % at 20 µM; AID 602440; Q96LD8; 360,000 tested, 0.64% active; in the data active = inhibition mostly above about 40%, no sharp cut-off; inactive = mostly below about 27%
Target sequence (Q96LD8 whole entry, looked up): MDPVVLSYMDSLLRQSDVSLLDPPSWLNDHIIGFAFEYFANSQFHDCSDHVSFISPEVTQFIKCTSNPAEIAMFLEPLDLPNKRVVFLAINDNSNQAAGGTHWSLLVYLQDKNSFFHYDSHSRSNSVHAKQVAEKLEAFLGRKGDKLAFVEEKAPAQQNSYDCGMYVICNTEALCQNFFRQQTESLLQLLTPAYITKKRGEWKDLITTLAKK
SENP6 block: SENP6 protease inhibition; inhibition, % at 10 µM; Q9GZR1; 330,000 tested, 1.8% active; Recombinant SENP6 catalytic domain, aminoluciferin luminescence;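 active = inhibition above about 50% at the single tested dose, limit read from the data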;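 also: plate controls were DMSO wells with enzyme for no effect and DMSO wells lacking enzyme for full effect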
SENP8 block-2: inhibitors of human SENP8 protease. Q96LD8. purified SENP8, Z-RLRGG-aminoluciferin cleavage, luminescence. inhibition, % at 10 µM. 330,000 tested, 1.2% active; in the data active = inhibition above about 50%
* hit, by the source's call.

`O=C(CN1C(=O)/C(=C/c2ccco2)SC1=S)NC1CCS(=O)(=O)C1` (stereo not given) gave SENP7 inh -1.6, Platelet DG rel 1.3, SENP8 block-1 40.9*, SENP6 block 7.0 and SENP8 block-2 -3.7.
Nc1nc(=S)c2ncn(C3CCCC3)c2[nH]1 was read as Platelet DG rel -14.7 and SENP8 block-1 4.3.
For COc1ccc(N2CCN(CCNC(=O)CCCn3c(=O)[nH]c4cc(Cl)ccc4c3=O)CC2)cc1 the results were SENP7 inh -8.1, Platelet DG rel -5.4, SENP8 block-1 52.8*, SENP6 block -11.9 and SENP8 block-2 -6.1.
Screening COc1cc([N+](=O)[O-])ccc1NC(=O)CSc1nnc(C)c(C)n1 returned SENP7 inh -0.4, Platelet DG rel -41.7, SENP8 block-1 16.7, SENP6 block 3.3 and SENP8 block-2 7.3.
O=C1c2ccccc2C(=O)c2c(NCCCN(CCO)CCO)cccc21 was read as SENP7 inh -3.0, Platelet DG rel 3.0, SENP8 block-1 43.7*, SENP6 block 9.3 and SENP8 block-2 3.7.
COc1ccc(C(=O)Nc2ccccc2C(=O)N/N=C/c2ccncc2)cc1OC was read as SENP7 inh -5.5, Platelet DG rel 63.9*, SENP8 block-1 -59.2, SENP6 block -3.9 and SENP8 block-2 -11.9.
Screening Cc1cccc(C)c1NC(=O)CN(C)C(=O)c1cccc(NS(=O)(=O)c2ccccc2)c1 returned SENP7 inh -4.3, Platelet DG rel -3.0, SENP8 block-1 4.5, SENP6 block -8.4 and SENP8 block-2 -3.8.
`COc1ccc(OCCCC(=O)OC(C)C(=O)Nc2ccc(NC(C)=O)cc2)cc1` (stereo not given) gave SENP7 inh -8.8, Platelet DG rel 56.9*, SENP8 block-1 8.9, SENP6 block 7.6 and SENP8 block-2 -9.6.
`CCCCNC(=O)C1(C)CCCCN1C(=O)c1csnn1` (stereo not given) gave SENP8 block-1 -8.0.
For Nn1c(SCC(=O)NNC(=O)c2ccccc2)nnc1-c1ccccc1F the results were SENP7 inh -3.0, Platelet DG rel -3.8, SENP8 block-1 4.4, SENP6 block -0.6 and SENP8 block-2 -1.0.
For Cc1cccc(N)c1-c1c(C)cccc1N the results were SENP7 inh -2.7, Platelet DG rel -4.8, SENP8 block-1 35.1, SENP6 block 3.4 and SENP8 block-2 2.6.
For O=C(Nc1ccccc1)OCc1cc(-c2ccccc2Cl)on1 the results were SENP7 inh -1.2, Platelet DG rel 52.2*, SENP8 block-1 10.0, SENP6 block -5.4 and SENP8 block-2 -8.3.
For O=C(Nc1cc(Cl)ccc1Cl)c1noc2c1CCCC2 the results were SENP7 inh -0.4, Platelet DG rel 7.0, SENP8 block-1 18.8, SENP6 block -10.5 and SENP8 block-2 3.2.
For COc1cc(/C=C2\SC(=S)N(NS(=O)(=O)c3ccccc3)C2=O)ccc1O the results were SENP7 inh -7.9, Platelet DG rel -0.8, SENP8 block-1 48.1*, SENP6 block 7.6 and SENP8 block-2 -8.5.
For CCCCc1nnc(NC(=O)c2oc3ccc(OC)cc3c2C)s1 the results were SENP7 inh -12.4, Platelet DG rel 4.2, SENP8 block-1 -453.9, SENP6 block -0.6 and SENP8 block-2 -11.7.
`CCC(=O)N1CCC1(C)C(=O)Nc1ccc2scnc2c1` (stereo not given) gave SENP8 block-1 10.3.
COc1cccc(CN(C)S(=O)(=O)c2c(C)noc2C)c1OC was read as SENP7 inh 4.0, SENP8 block-1 10.4, SENP6 block -11.6 and SENP8 block-2 -6.6.
For O=C1C(=O)c2ccc(-c3ccccc3)cc2-c2ccccc21 the results were SENP7 inh 90.5*, Platelet DG rel -1.8, SENP8 block-1 99.6*, SENP6 block 89.2* and SENP8 block-2 58.0*.
For Cc1cnc(C(=O)OCC(=O)NC2CCCCCCC2)cn1 the results were SENP7 inh 5.0, Platelet DG rel -1.2, SENP8 block-1 16.0, SENP6 block -4.9 and SENP8 block-2 0.2.
`Nc1nnn(-c2ccccc2)c1-c1ccccc1` gave SENP7 inh -15.0, Platelet DG rel 1.5, SENP8 block-1 0.3, SENP6 block -18.4 and SENP8 block-2 -5.1.
For Cc1ccc(CNc2ccc3c(c2)OCO3)cc1 the results were Platelet DG rel -6.3 and SENP8 block-1 -108.2.
`CC(C)(C)c1ccc(OC(=O)Nc2ccc(O)c(C(=O)O)c2)cc1` gave SENP7 inh 18.2, Platelet DG rel -5.0, SENP8 block-1 -262.7, SENP6 block 83.2* and SENP8 block-2 72.1*.
CCOC(=O)c1c(C)[nH]c(C(=O)COC(=O)c2oc3ccccc3c2C)c1C was read as SENP7 inh 3.7, Platelet DG rel 0.8, SENP8 block-1 36.8, SENP6 block 6.8 and SENP8 block-2 0.5.
`Cc1c(C(=O)N2CCCCC2)c(S(=O)(=O)N(C)Cc2ccccc2)c(C)n1C` gave SENP7 inh -9.1, Platelet DG rel 55.7*, SENP8 block-1 8.4, SENP6 block 7.7 and SENP8 block-2 -7.5.
For Cc1ccc(-c2ccc(/C=N/NC(=O)c3ccccc3O)o2)cc1 the results were SENP7 inh 53.5*, Platelet DG rel -3.5, SENP6 block 57.9* and SENP8 block-2 27.1.
`CCc1cccc(N(C(=O)c2csnn2)C(C(=O)NC(C)(C)C)c2ccccn2)c1` (stereo not given) gave SENP7 inh 0.5, Platelet DG rel -0.4, SENP8 block-1 11.0, SENP6 block 2.5 and SENP8 block-2 8.4.
`CCOC(=O)c1sc(N2C(=O)C(O)=C(C(=O)c3ccc(C)o3)C2c2cccc([N+](=O)[O-])c2)nc1C` (stereo not given) gave Platelet DG rel 50.5* and SENP8 block-1 3.9.
Screening Cc1ccc(O)c(-c2cc(-c3ccccc3C)[nH]n2)c1 returned SENP7 inh 3.0, Platelet DG rel -1.0, SENP8 block-1 28.7, SENP6 block 27.4 and SENP8 block-2 -11.1.
Screening COc1ccc(-c2nsc3c(SCc4ccccc4)ncnc23)cc1 returned SENP7 inh 4.2, Platelet DG rel -17.9, SENP8 block-1 -398.1, SENP6 block 20.6 and SENP8 block-2 -8.0.
Cc1c(CC(=O)O)c(=O)oc2cc(OCc3ccc(Cl)cc3)ccc12 was read as SENP7 inh -7.2, Platelet DG rel 1.3, SENP8 block-1 -277.6, SENP6 block -16.4 and SENP8 block-2 -18.3.
`COc1ccc(C(=O)COC(=O)c2cccnc2SC)cc1` gave SENP7 inh 70.5*, Platelet DG rel 1.9, SENP8 block-1 2.8, SENP6 block 27.3 and SENP8 block-2 29.2.
`COCc1cc(C)nc(SCC[N+](C)(C)CC(=O)c2ccc(Br)cc2)c1C#N` gave SENP7 inh -8.6, Platelet DG rel 50.7*, SENP8 block-1 14.0, SENP6 block -18.7 and SENP8 block-2 -9.9.
C[C@@H]1CN([C@H](C)CO)C(=O)CCCn2nncc2CO[C@@H]1CN(C)S(=O)(=O)c1ccc(F)cc1 was read as SENP8 block-1 2.2.
`CO/N=C/c1ccc(N2CCOCC2)c([N+](=O)[O-])c1` gave SENP7 inh 2.3, Platelet DG rel 2.8, SENP8 block-1 1.3, SENP6 block -5.7 and SENP8 block-2 -5.8.
`CCNCC(=O)N1c2ccccc2CCc2ccc(NC(=O)OC(C)C)cc21` gave SENP7 inh 0.2, Platelet DG rel 8.6, SENP8 block-1 14.0, SENP6 block -0.8 and SENP8 block-2 -2.3.
c1ccc(-c2csc(-c3ccncc3)n2)cc1 was read as SENP7 inh -5.6, Platelet DG rel -11.0, SENP8 block-1 -36.4, SENP6 block 9.1 and SENP8 block-2 -14.8.

Screening results as filed in PubChem.
